Results on eight compounds are retold here after PubChem BioAssay.

The source made the active and inactive calls.

Test [1] is described as follows: optical density shifts of acrAB sulA E. coli – strain DRC41, OD650, 48 h, E. coli filamentation inducer project, primary screen (AID 1152).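 Note: E. coli MC1000 strain DRC41 lacking acrAB efflux pump and sulA.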 To be noted: higher = more signal, called active from +8 up or from −8 down.
The nature of test [2]: probe aLefty1 binding on compound microarray – biochemical, small-molecule microarray, 635/667 nm fluorescence, primary screen (AID 1153).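 Note: score merges spot fluorescence with signal-to-noise ratio from the scanned slide images.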 The note with it: higher = more signal.
A short description of test [3]: plasmodial surface anion channel blockers, osmotic lysis – cell-based, P. falciparum Indochina, OD700, 1 h, primary screen (AID 1154). To be noted: P. falciparum Indochina infected RBC osmotic lysis, higher = more signal, called active from +8 up or from −8 down.
Test [4] can be described thus: plasmodial surface anion channel blockers, osmotic lysis – cell-based, P. falciparum Indochina, OD700, 2 h, primary screen (AID 1155).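 Note: lysis reports solute entry through the parasite surface anion channel PSAC.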 To be noted: P. falciparum Indochina infected erythrocytes, higher = more signal, called active from +8 up or from −8 down.
Test [5] can be described thus: changes in parasitized red cell lysis, either direction – P. falciparum Indochina, OD700, 3 h, PSAC antagonist project, primary screen (AID 1156). To be noted: P. falciparum-infected erythrocytes, osmotic lysis, higher = more signal, called active from +8 up or from −8 down.
Test [6] is described as follows: plasmodial surface anion channel blockers, osmotic lysis – cell-based, P. falciparum Indochina, OD700, 18 h, primary screen (AID 1157). To be noted: P. falciparum Indochina infected erythrocytes, osmotic lysis OD700, 18 h; higher = more signal, called active from +8 up or from −8 down.
The nature of test [7]: S6 kinase pathway phospho-S6 level changes – cell-based, A549, cytoblot, luminescence, serum-stimulated, primary screen (AID 1158).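 Note: serum-stimulated A549 lung adenocarcinoma cells; signal is phosphorylated S6 detected by cytoblot immunostaining with HRP secondary.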 The note with it: 5 h, higher = more signal.
Test [8] concerns the target NADPH oxidase 2 (Homo sapiens) (UniProt P04839). Nature of the test: compounds shifting NOX2 Amplex Red fluorescence – cell-based, HEK293-NOX2, PMA-stimulated, NOX inhibitor project, primary screen (AID 1159). Note: test concentration not given here. To be noted: 45 min, higher = more signal, called active from +8 up or from −8 down.
Test [9] concerns the target NADPH oxidase 4 (Homo sapiens) (UniProt Q9NPH5). Nature of the test: compounds shifting NOX4 Amplex Red fluorescence – cell-based, HEK293-NOX4, tetracycline-induced, NOX inhibitor project, primary screen (AID 1160). The note with it: HEK293-NOX4, Amplex Red H2O2 fluorescence, 45 min; higher = more signal, called active from +8 up or from −8 down.
Test [10] deals with NADPH oxidase 5 (Homo sapiens) (UniProt Q96PH1). Nature of the test: compounds shifting NOX5 Amplex Red fluorescence – cell-based, HEK293-NOX5, NOX inhibitor project, primary screen (AID 1161). To be noted: HEK293-NOX5, ionomycin, 45 min, higher = more signal.
Sequence of NADPH oxidase 5 (Homo sapiens) (Q96PH1 whole entry, looked up): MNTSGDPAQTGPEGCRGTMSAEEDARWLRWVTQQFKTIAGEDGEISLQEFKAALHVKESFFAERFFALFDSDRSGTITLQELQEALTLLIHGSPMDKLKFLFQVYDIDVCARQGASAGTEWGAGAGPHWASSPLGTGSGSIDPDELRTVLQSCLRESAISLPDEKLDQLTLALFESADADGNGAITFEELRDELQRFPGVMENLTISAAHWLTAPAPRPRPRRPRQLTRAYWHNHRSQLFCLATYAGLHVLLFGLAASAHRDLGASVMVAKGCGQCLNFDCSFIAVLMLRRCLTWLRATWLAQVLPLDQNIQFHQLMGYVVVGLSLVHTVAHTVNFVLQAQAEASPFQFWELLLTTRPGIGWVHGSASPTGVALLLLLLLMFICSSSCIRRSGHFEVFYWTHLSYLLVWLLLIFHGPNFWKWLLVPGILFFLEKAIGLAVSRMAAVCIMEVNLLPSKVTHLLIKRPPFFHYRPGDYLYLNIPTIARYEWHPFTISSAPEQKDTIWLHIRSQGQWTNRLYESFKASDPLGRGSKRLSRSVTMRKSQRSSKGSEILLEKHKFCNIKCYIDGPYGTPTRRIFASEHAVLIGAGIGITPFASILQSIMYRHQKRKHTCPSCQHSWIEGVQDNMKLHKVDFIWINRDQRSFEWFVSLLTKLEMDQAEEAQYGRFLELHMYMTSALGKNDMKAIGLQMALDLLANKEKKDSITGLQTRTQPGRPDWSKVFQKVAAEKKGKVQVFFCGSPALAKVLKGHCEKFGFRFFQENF

Sequence of NADPH oxidase 2 (Homo sapiens) (P04839 whole entry, looked up): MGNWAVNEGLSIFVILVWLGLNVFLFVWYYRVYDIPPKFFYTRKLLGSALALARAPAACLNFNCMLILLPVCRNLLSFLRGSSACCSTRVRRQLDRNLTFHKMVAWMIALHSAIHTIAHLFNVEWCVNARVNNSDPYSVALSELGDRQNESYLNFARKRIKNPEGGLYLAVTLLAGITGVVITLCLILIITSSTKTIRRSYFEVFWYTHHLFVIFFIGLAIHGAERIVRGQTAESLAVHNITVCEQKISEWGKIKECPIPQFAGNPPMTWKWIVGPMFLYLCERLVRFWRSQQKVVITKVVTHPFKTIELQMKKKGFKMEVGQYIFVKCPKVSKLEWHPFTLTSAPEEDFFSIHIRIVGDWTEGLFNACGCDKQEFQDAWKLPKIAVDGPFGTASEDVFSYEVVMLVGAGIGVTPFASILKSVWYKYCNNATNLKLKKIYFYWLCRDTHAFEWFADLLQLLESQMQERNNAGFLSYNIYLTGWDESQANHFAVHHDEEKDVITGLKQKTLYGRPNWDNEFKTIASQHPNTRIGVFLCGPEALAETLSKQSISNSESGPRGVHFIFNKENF
Sequence of NADPH oxidase 4 (Homo sapiens) (Q9NPH5 whole entry, looked up): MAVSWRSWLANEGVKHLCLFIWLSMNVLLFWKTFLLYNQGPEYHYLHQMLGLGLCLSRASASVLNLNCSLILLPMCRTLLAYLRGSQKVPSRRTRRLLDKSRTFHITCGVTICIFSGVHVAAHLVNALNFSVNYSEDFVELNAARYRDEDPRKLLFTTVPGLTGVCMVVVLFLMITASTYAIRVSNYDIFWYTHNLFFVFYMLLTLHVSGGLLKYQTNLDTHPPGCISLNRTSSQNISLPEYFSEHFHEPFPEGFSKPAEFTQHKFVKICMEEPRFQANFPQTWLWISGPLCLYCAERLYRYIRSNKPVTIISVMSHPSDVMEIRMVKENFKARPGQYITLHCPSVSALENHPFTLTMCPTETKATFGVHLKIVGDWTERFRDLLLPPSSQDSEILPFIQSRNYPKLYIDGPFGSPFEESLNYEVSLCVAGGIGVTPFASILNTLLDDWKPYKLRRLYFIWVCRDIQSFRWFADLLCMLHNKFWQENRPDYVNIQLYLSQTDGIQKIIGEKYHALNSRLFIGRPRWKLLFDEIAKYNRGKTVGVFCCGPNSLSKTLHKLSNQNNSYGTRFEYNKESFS

For the compound `C=CC[C@]1(C(=O)NCCN2CCOCC2)N=C(c2ccc(OCCCO)cc2)O[C@H]1c1ccccc1`, the z-score in test [1] is -0.151 (inactive); in test [3], 4.72 (inactive); in test [4], 0.644 (inactive); in test [5], 0.168 (inactive); in [6], 0.275 (inactive); in test [7], -0.45. Further, the z-score in test [8] was 0.0905 (inactive); in [9], -0.0559 (inactive); in [10], 0.115. In test [2], the composite z-score worked out at 0.296.

As for `CC(C)c1ccc(NN2C(C(O)C3=C[C@H]4C[C@@H](C3)C4(C)C)C=CC3C(=O)N(c4ccccc4)C(=O)C32)cc1` (stereo not given in full), the z-score was -0.736 (inactive) in [1]; 1.8 (inactive) in test [3]; 1.13 (inactive) in test [4]; 0.0675 (inactive) in test [5]; 1.37 (inactive) in [6]; -0.578 in test [7]. For the same compound, the z-score in test [8] is -0.843 (inactive); in [9] it was -3.08 (inactive); in test [10], -1.62. In test [2], this compound had a composite z-score of 0.587.

For `CC(CO)N1C(=O)[C@@H]2[C@H]3C(=O)OCC=C[C@H]3OC23C=CCN(c2ccc4ccccc4c2)C(=O)[C@@H]13` (stereo not given in full), the z-score in test [1] was -0.855 (inactive); in [3], 0.201 (inactive); in [4] it was 0.0537 (inactive); in test [5], 0.162 (inactive); in test [6], -0.0627 (inactive); in [7] it was -0.409. Further, the values for the z-score in test [8], in test [9] and in [10] were 0.405 (inactive), 0.512 (inactive) and 1.79, respectively. Further, the composite z-score in test [2] amounted to 0.0927.

Turning to `[N-]=[N+]=Nc1ccccc1C[C@@]1(C(=O)NCc2ccccc2)N=C(c2ccc(OCCCO)cc2)O[C@@H]1c1ccccc1`, the z-score in test [1] is 0.0295 (inactive); in test [3], 27.6 (active); in [4] it was 17.3 (active); in test [5], 1.4 (inactive); in test [6] it was 2.09 (inactive); in [7], 0.308. The values for the z-score in test [8], in test [9] and in [10] were -1.67 (inactive), -0.0758 (inactive) and -1.1, respectively. Further, the composite z-score in [2] is 1.43.

For the compound `CN1C(=O)C2C=CC(C(O)COCc3ccccc3)N(Nc3ccc([N+](=O)[O-])cc3[N+](=O)[O-])C2C1=O` (stereo not given), the z-score in [1] is -0.416 (inactive); in test [3], 3.59 (inactive); in [4], 1.4 (inactive); in [5], -0.0794 (inactive); in test [6], 1.05 (inactive); in [7], -0.859. Also, the z-score was 0.223 (inactive) in [8], -2.17 (inactive) in test [9] and -0.914 in [10]. This compound also yielded a composite z-score in [2] of 0.332.

With `COC(=O)C(CC#Cc1ccc2c(c1)[C@]1(C(=O)N2)[C@H](C(=O)NC[C@H](O)c2ccccc2)[C@H]2C(=O)O[C@H](c3ccccc3)[C@H](c3ccccc3)N2[C@@H]1c1ccc(O)cc1)C(=O)OC`, the z-score in test [1] was -1.21 (inactive); in test [3], 1.44 (inactive); in [4], 0.21 (inactive); in [5] it was -0.506 (inactive); in [6], -0.0801 (inactive); in [7], -0.0784. Moreover, the z-score is 1.4 (inactive) in test [8], 0.691 (inactive) in [9] and 1.33 in test [10]. The composite z-score in test [2] is -0.445.

`CC(C)(C)OC(=O)CC[C@]1(C(=O)N2CCOCC2)COC(c2ccc(OCCCO)cc2)=N1`: the z-score is 1.54 (inactive) in [1]; 20.8 (active) in [3]; 4.54 (inactive) in test [4]; 0.384 (inactive) in test [5]; 1.18 (inactive) in [6]; 0.359 in test [7]. In addition, the results for the z-score in test [8], in test [9] and in [10] were -1.16 (inactive), 0.324 (inactive) and -1.06, respectively. Moreover, in test [2], the composite z-score turned out to be 0.0429.

For `COCCOC(=O)N1C(=O)[C@@]2(c3cc(C#CCNC(N)=O)ccc31)[C@H](c1ccccc1OCCO)N1[C@H](c3ccccc3)[C@H](c3ccccc3)OC(=O)[C@H]1[C@@H]2C(=O)N1CCCCCCC1`, the z-score in test [1] was -0.583 (inactive); in test [3], 1.21 (inactive); in test [4] it was 0.696 (inactive); in [5] it was 0.346 (inactive); in test [6], 0.238 (inactive); in test [7] it was -0.418. Also, the values for the z-score in [8], in test [9] and in test [10] were 1.39 (inactive), 1.05 (inactive) and 0.903, respectively. This compound returned a composite z-score in test [2] of 0.359.
